From PubChem BioAssay (NCI)
Compounds without any hit were thinned out: in the full panel of roughly 79,000, 15% have a hit. Unmarked numbers belong to inactive results. Activity calls are given as the source filed them. No stated cut-off is given here; in the data, active means growth inhibition above about 70%; inactive means the rest.

Assays:
[1] = NCI Yeast Anticancer Drug Screen. Data for the rad50 strain (AID 155);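 further: 0% = growth of vehicle-only cultures of the same strain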; conditions: S. cerevisiae rad50 strain growth inhibition; at 50.0 µM; stronger effect = higher value
Method in brief: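 A DNA repair-deficient yeast mutant serves as the test organism; compound-induced growth inhibition is calculated against vehicle-treated cells.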

[2] = NCI Yeast Anticancer Drug Screen. Data for the mec2-1 strain (AID 157); conditions: S. cerevisiae mec2-1 strain, at 50.0 µM, stronger effect = higher value
Method in brief: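 Each compound was tested on mec2-1 yeast, a strain altered in DNA damage repair or cell cycle control. Growth inhibition is reported relative to vehicle.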

[3] = NCI Yeast Anticancer Drug Screen. Data for the sgs1 mgt1 strain (AID 161);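 further: 0% = growth of cultures given vehicle only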; conditions: S. cerevisiae sgs1 mgt1 strain, at 50.0 µM, stronger effect = higher value
Method in brief: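 Genetically altered yeast, compound exposure, growth inhibition relative to vehicle.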

[4] = NCI Yeast Anticancer Drug Screen. Data for the cln2 rad14 strain (AID 165);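 further: 0% = growth equal to vehicle treated cultures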; conditions: S. cerevisiae cln2 rad14 strain, at 50.0 µM, stronger effect = higher value
Method in brief: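 Test compounds were added to cln2 rad14 yeast cultures; inhibition of growth was then determined by comparison with vehicle treatment.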

[5] = NCI Yeast Anticancer Drug Screen. Data for the bub3 strain (AID 167); conditions: S. cerevisiae bub3 mutant strain, at 50.0 µM, stronger effect = higher value
Method in brief: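 Inhibition values come from growth of compound-treated mutant yeast normalised to vehicle-treated controls.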

[6] = NCI Yeast Anticancer Drug Screen. Data for the mlh1 rad18 strain (AID 175); conditions: S. cerevisiae mlh1 rad18 strain growth inhibition; at 50.0 µM; stronger effect = higher value
Method in brief: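 Inhibition values reflect reduced growth of mutant yeast versus vehicle-treated controls following compound exposure; the mutations affect DNA damage repair.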

Structure (SMILES) | growth inhibition [1] | growth inhibition [2] | growth inhibition [3] | growth inhibition [4] | growth inhibition [5] | growth inhibition [6]
O=C(O)Cc1c(O)ccc2ccccc12 | -32.7% | -16.3% | -34.5% | -29.8% | -38.6% | -3.7%
Nc1ccc2cn[nH]c2c1 | 3.5% | -11.6% | -6.95% | -10.4% | 5.8% | -2%
O=C(Cl)c1ccc2c(c1)C(=O)NC2=O | -6.55% | -12.1% | -19.4% | 8.95% | -5.95% | -16.4%
O=C(/N=C/c1c(O)c2ccccc2oc1=O)NC1CCCCC1 | -16.1% | -9.2% | -25.9% | 0.65% | -17.6% | -5.8%
COc1cc2c(c(OC)c1OC)-c1ccc(SC)c(=O)cc1[C@@H](NC1OCC(O)C(O)C1O)CC2 (stereo partly specified) | 20.4% | 35.1% | 24.1% | 8.65% | 21.1% | 16.8%
COc1ccc(C(=O)N2CCCCC2)cc1 | -31.1% | -15.8% | -3.8% | -26.6% | -0.9% | -12.2%
CN(C(=O)C12C3C4C1C1C2C3C41C(=O)N(C)C(C)(C)C)C(C)(C)C (stereo unspecified) | 13.9% | 11.5% | -7.4% | 9.45% | 23.4% | -2.4%
NS(=O)(=O)c1ccc(NC(NC(=O)C(C(F)(F)F)C(F)(F)F)(C(F)(F)F)C(F)(F)F)cc1 | 16.6% | 15.1% | -6.2% | -8.25% | 5.15% | -0.8%
CSc1nnc2c3ccccc3ccn12 | 4.9% | 11.6% | -2.25% | -3.3% | -14.1% | 52.5%
CCN(CC)c1ccc(C(=O)c2ccccc2C(=O)O)c(O)c1 | -38.2% | -8.75% | -27.4% | 5.35% | -15.8% | 5.2%
CCC(C)(CC)OC(=O)c1ccc([N+](=O)[O-])cc1 | -0.35% | -0.45% | 5.05% | -7.4% | 2.85% | 43.3%
CCOC(=O)C(C#N)S(C)(=O)=O (stereo unspecified) | 4.55% | -6.55% | 1.9% | -35.3% | -12.1% | -1.6%
Nc1ccc2cc3ccccc3cc2c1 | 12.6% | -20.6% | 1.95% | -18% | 7.35% | 25%
CCC1C(=O)OCc2c1cc1n(c2=O)CCC12OCCO2 (stereo unspecified) | 0.1% | -15.1% | -36.8% | -17.6% | -23.8% | -15.6%
COc1cc(Nc2nc3ccc(C(F)(F)F)cc3nc2-c2ccccc2)cc(OC)c1OC | 0.05% | 4.2% | -36% | -12.2% | -9.3% | -22.9%
CC(=O)C(CCN(C)C)(c1ccccc1)C1CCCCC1 (stereo unspecified) | -12.2% | -15.2% | -2.85% | -6.65% | -10.5% | -3.6%
O=C1/C(=C\C=C\c2ccccc2)CCC/C1=C/C=C/c1ccccc1 | 15.3% | 5.05% | 5.7% | 20.8% | 34% | 3.1%
Cc1cccc(NC(=O)c2ccc(Cl)cc2Cl)n1 (tested in a mixture with another compound) | -2.95% | -7.05% | 3.45% | -25.6% | 4.05% | 20.9%
O=C(NC(CO)C(=O)O)c1ccccc1 (stereo unspecified) | 6.65% | -14.2% | -14.5% | -44.5% | -18.9% | -12.9%
O=C1C2C3C=CC(O3)C2C(=O)N1N=C1CCCCC1 (stereo unspecified) | 10.4% | 13.2% | 14.2% | 8.65% | 12.6% | 19.4%
CC1(C)N=C(/C(Cl)=[N+](/[O-])C(=O)c2ccc(Cl)cc2)C(C)(C)N1O | -21.1% | -26.9% | -24.1% | -7.3% | -38.6% | -8.4%

Structure (SMILES) | growth inhibition [1] | growth inhibition [2] | growth inhibition [3] | growth inhibition [4] | growth inhibition [5] | growth inhibition [6]
Cc1nc(N)[nH]c(=O)c1CCCNC(=O)c1cccc([N+](=O)[O-])c1 | -1.55% | 2.65% | 11.4% | -4.7% | 30.5% | 18.6%
CSC(C(OC(C)=O)C(OC(C)=O)C(OC(C)=O)C(COC(C)=O)OC(C)=O)n1cnc2c(=S)nc[nH]c21 (stereo unspecified) | 26.4% | -12.4% | -11.6% | 13.2% | -0.45% | 1.95%
O=C(O)/C=C/C(=O)Nc1cc2c(cc1Br)-c1ccccc1C2O (stereo unspecified) | -2.75% | 12.5% | 14.3% | 14.1% | 1.25% | 34%
CCCOc1nc(N)c2cnn(C3CCCCO3)c2n1 (stereo unspecified) | -14.9% | -25.5% | 8.05% | 16.1% | 14.2% | -9.25%
C[N+]1(C)CC2CCC1C2 (stereo unspecified) | 1.1% | 16.1% | 17.6% | -27.8% | -9.05% | -7.1%
CC1(CCl)Nc2ccccc2C(=O)N1c1ccc(F)cc1 (stereo unspecified) | -7.55% | -21.9% | -0.9% | 1.4% | 14.6% | -3.35%
Cc1ccc(S(=O)(=O)OCC2COC(C(C)C)OC2)cc1 (stereo unspecified) | 5.45% | -2.95% | 9.3% | 2.15% | 48% | -1.25%
COC1=C(C(c2cc(OC)c(OC)c(OC)c2)c2cc3c(cc2OC)OCO3)C(=O)OC1 (stereo unspecified) | -18.6% | -5.9% | -2.9% | 6.25% | 1.1% | 13.4%
COc1cc(/C=C/Cc2cc3c(cc2OCCO)OCO3)cc(OC)c1OC | -1.05% | 0.3% | 7.6% | -11.7% | -4.65% | 19.6%
CS(=O)(=O)c1ccc(C=O)cc1 | 12.8% | 6% | 2.25% | -3.8% | -1.4% | 8.3%
O=C(O)C(Oc1ccccc1)Oc1ccccc1 | -24.7% | -13.2% | -11.8% | 5.85% | 6.6% | -4.95%
CCCCCCCCCCCCCCCCCC(=O)OCC([N+](=O)[O-])([N+](=O)[O-])[N+](=O)[O-] | -9.3% | -1.3% | -5.3% | -19% | -26.1% | 1.9%
C(=C\c1ccco1)/c1ccco1 | 25.1% | 11.2% | 12.3% | 9.85% | -20.9% | -25.9%
CCCCCCCCCSc1nc2ccc(N=Cc3ccccc3O)cc2s1 | -2.85% | -6.8% | -23.5% | -10.1% | 1.3% | -40.6%
CC1=C(c2cc(C(=O)Nc3cc(C)ccc3C)nc(N)n2)Sc2ccccc2N1 | 5.25% | -10.8% | -25.8% | -18.1% | -13.1% | -10.8%
CC(=O)c1nc(C#N)c(N)o1 | 1.9% | -3.55% | -17.7% | 20.8% | -20.2% | -23.4%
CCCCCC(=O)N1SC(NC(=O)OC)=Nc2ccccc21 | 63.5% | 47.5% | 64.8% | 84.3% (active) | 90.6% (active) | 83.5% (active)
CCOC(=O)C(C)(NC(=O)c1ccc(NCc2ccc3nc(NC(=O)c4ccccc4)nc(NC(=O)c4ccccc4)c3c2)cc1)C(=O)OCC | -4.1% | -24% | 7.5% | -24.1% | -16.5% | -8.45%
CCCCCC(/C=N/Nc1ccccn1)=C\c1ccccc1 | -0.25% | -2.1% | 3.9% | -18.2% | -17.4% | -17.4%
COc1cc(OC)c(OC)cc1/C=C/c1cc[n+](C)c2ccccc12 | 9.1% | -6.35% | 11.6% | -0.8% | 4.95% | 8.05%
